# Most compounds without a hit are left out; they make up all but 1.4% or so of the library.
# GLD-1 TGE inh = GLD-1-TGE RNA interaction inhibition (C. elegans) | Q17339 | purified GLD-1 + fluorescein TGE RNA, fluorescence polarization | inhibition, % at 5.96 µM | 320,000 compounds, 0.44% hits;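 active means percent inhibition above a per-plate cutoff, the plate mean of test compounds plus 3 SD, cut at about 30% in these data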;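 further: 0% = DMSO wells with GLD-1 and probe and 100% = wells lacking GLD-1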
# MCL1 BIM primary = MCL1-BIM-BH3 interaction inhibition (human); AID 2057; GST-MCL1 / FITC-Bim-BH3 fluorescence polarization; 320,000 compounds, 0.68% hits; inhibition, % at 10.9 µM; Q07820;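 active means inhibition above the mean inhibition of all tested compounds plus 3 SD, set per campaign, cut at about 40% in these data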;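 further: 0% = DMSO wells and 100% = unlabeled Bim-BH3 peptide control; higher means more loss of mP so more displacement of Bim peptide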
# Bcl-xL primary = Bcl-xL (human) inhibition | inhibition, % at 10.9 µM | GST-Bcl-xL / FITC-Bim BH3 peptide fluorescence polarization | AID 2129 | 320,000 compounds, 0.7% hits;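 active means inhibition above the mean of all tested compounds plus 3 SD, cutoff set per campaign, cut at about 30% in these data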;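 further: 0% = DMSO wells and 100% = unlabeled Bim-BH3 peptide competitor; inhibitors lower millipolarization by displacing the labeled peptide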
# Target sequence (Q07817 whole entry, looked up): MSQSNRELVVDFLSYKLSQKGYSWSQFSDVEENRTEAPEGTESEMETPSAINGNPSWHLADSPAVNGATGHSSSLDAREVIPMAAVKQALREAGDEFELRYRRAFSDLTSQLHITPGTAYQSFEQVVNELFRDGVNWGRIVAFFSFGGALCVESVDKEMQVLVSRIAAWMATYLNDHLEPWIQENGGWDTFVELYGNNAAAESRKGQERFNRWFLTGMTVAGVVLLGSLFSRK
# MEX-5 binding = C. elegans MEX-5 TCR-2 RNA binding activity | Q9XUB2 | MEX-5/FITC-TCR2 RNA binding, fluorescence polarization; active compounds read low | activity score (negative = inhibition of binding), % at 10 µM | 300,000 compounds, 0.38% hits | AID 1832;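 active means inhibition past about -25% in most replicates, and total fluorescence under double the plate's negative control median, limit read from the data; inconclusive means replicates evenly split on the limit, or fluorescence at least double controls; inactive means too little inhibition in most replicates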;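 further: 0% = DMSO and -100% = 5 µM competing unlabeled TCR2 RNA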
# E coli Lon inh = inhibits E. coli Lon protease; inhibition, % at 7.94 µM; P0A9M0; 360,000 compounds, 0.42% hits; purified E. coli Lon protease, fluorescence polarization; in the data active means inhibition above about 13%, passing the limit was not always enough;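 further: 0% = enzyme with probe and DMSO and 100% = no enzyme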
# Bcl-xL conf = Bcl-xL (human) inhibition, MCL1 counter-screen confirmation. shares compounds with MCL1 BIM primary. GST-Bcl-xL / FITC-Bim BH3 peptide FP binding. inhibition, % at 10.9 µM. 1,700 compounds, 54% hits;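 active means inhibition above a cutoff equal to the mean inhibition of all tested compounds plus 3 SD, cut at about 30% in these data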;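 further: 0% = DMSO wells and 100% = unlabeled Bim BH3 control peptide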
# MCL1 inh confirm = confirmation of human MCL1 and BIM-BH3 interaction inhibitors; shares compounds with MCL1 BIM primary; GST-MCL1 / FITC-Bim-BH3 fluorescence polarization; inhibition, % at 10.9 µM; 1,700 compounds, 61% hits;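 active means inhibition above the average of all tested compounds plus 3 SD, cut at about 40% in these data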;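 further: 0% = DMSO wells and 100% = unlabeled Bim-BH3 control peptide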
# Active calls of the source: *; ? = inconclusive; nt = no result shown; + = active, no number.
SMILES,GLD-1 TGE inh,MCL1 BIM primary,Bcl-xL primary,MEX-5 binding,E coli Lon inh,Bcl-xL conf,MCL1 inh confirm
Cn1c(=O)[nH]c2cc(Cl)cnc21,44*,73*,65*,-32*,5,59*,69*
Cc1c(Br)c(=O)oc2c(Br)c(O)c(O)cc12,6,68*,24,-11,-9,36*,84*
CCN1CCc2c(C#N)c(N3CCOCC3)nc(NCc3ccccc3)c2C1,nt,nt,nt,-1,-3,nt,nt
Cc1ccc(-c2nc(N=Nc3ccc(O)cc3)n[nH]2)cc1,-5,0,3,-5,-21,nt,nt
Brc1ccc(C2=Nc3cccc4cccc(c34)N2)o1,0,41*,20,-1,-7,8,14
COc1c(-c2ccc(O)cc2)oc2cc(O)cc(O)c2c1=O,4,43*,9,nt,4,23,86*
COCCCNC(=O)c1ccc2c3c(onc13)-c1ccccc1C2=O,197*,+,+,-79*,2,+,+
Cn1c(=O)c2[nH]c(C3CC3)nc2n(C)c1=O,nt,nt,nt,nt,-11,nt,nt
COc1ccc(NC(=O)/C=C/c2ccc(Br)o2)cn1,4,9,15,-1,-6,nt,nt
COc1ccccc1OCc1nnc(SCC(=O)NCc2ccco2)n1Cc1ccco1,2,46*,9,-1,-17,15,38
COC(=O)/C(=N/Nc1ccccc1OC)N1CCCc2ccccc21,-7,-1,-1,2,-5,nt,nt
NC(=O)c1c(NC(=O)C2CCCO2)sc2c1CCCCC2 (configuration not stated),18,43*,33*,-9,-3,19,28
CCCCCC#CCC#CCC#CCC#CCCCC(=O)O,11,96*,25,-22,nt,15,86*
Cc1ccc(-c2nnc(CCC(=O)NCC3C4CC5CC(C4)CC3C5)o2)s1 (configuration not stated),0,2,7,1,1,nt,nt
CCc1cccc(C)c1NC(=O)c1ccccc1,6,-1,-1,-4,-1,nt,nt
COc1cc(/C=C(/C#N)c2nc3ccccc3[nH]2)ccc1OCc1ccc(C(=O)O)o1,3,-11,-3,-2,-10,nt,nt
COc1ccc(NC(=O)Nc2cccs2)cn1,nt,nt,nt,-5,4,nt,nt
Cc1ccc(C(=O)N/C(=C\c2ccc(-c3ccccc3[N+](=O)[O-])o2)C(=O)NCCN(C)C)cc1,23,66*,56*,-10,2,7,2
Cc1ccc(S(=O)(=O)Nc2ccc(Cl)cc2)cc1NC(=O)Cn1cnc2c1c(=O)n(C)c(=O)n2C,11,5,7,1,-7,nt,nt
COc1cc(/C=N/NC(=O)Cn2cnc3c2c(=O)n(C)c(=O)n3C)ccc1O,4,-5,-5,-5,-2,nt,nt
COc1ccccc1C1(CC(=O)N2CCCCC2)CCOC(C(C)C)C1 (configuration not stated),5,-9,2,-2,-3,nt,nt
O=c1c2c3c(sc2[nH]c(=S)n1Cc1ccco1)CCC3,-2,48*,8,1,6,17,41*
C=C(C)c1cccc(C(C)(C)NC(=O)N2CCN(C/C=C/c3ccccc3)CC2)c1,0,-4,-1,0,3,nt,nt
COc1ccc2ccc3c(c2c1)N=C[C@]1(O3)N(C)c2ccccc2C1(C)C,5,57*,40*,2,-8,39*,39
COc1ccc(S(=O)(=O)N2CCCCCC2)cc1NC(=O)CCNC(=O)c1ccccc1Cl,nt,nt,nt,nt,-9,nt,nt
COc1ccc(-c2cc(C(F)(F)F)c3c(N)c(C(=O)NCCSC)sc3n2)cc1,58*,78*,80*,?,-12,81*,85*
